A selection: hits, their analogues and other compounds. The true share with any hit is near 27%.
CYP2C9 inhib – blocks human cytochrome P450 2C9. P11712. CYP2C9 Supersomes, luciferin-H conversion, luminescence. inhibition, % at 5 µM. 96,000 compounds, 20% hits. AID 777;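 active means blocking of liver enzyme CYP2C9 beyond about 50% at 5 µM, limit read from the data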
CYP2C9 act – activators of human CYP2C9. recombinant CYP2C9, luciferin-H conversion, luminescence; stronger effect = higher value; factor 1 = untreated enzyme, 0 = blocked. activation factor at 5 µM. 96,000 compounds, 1.4% hits;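 active means activation factor of 2 or more for CYP2C9 at a 5 µM dose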
Cav3 T inh – inhibitors of human Cav3.2 T-type calcium channel. B-score at 10 µM. 100,000 compounds, 4% hits. Cav3.2-expressing cells, Fluo-4 calcium fluorescence FDSS; stronger effect = lower value;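 active means single-dose well whose peak fluorescence ratio is a statistical outlier from its plate by either plate-standardised score or position-corrected B-score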
CYP2C19 act – cytochrome P450 2C19 (human) activation; P33261; recombinant CYP2C19, luciferin-H EGE luminescence; stronger effect = higher value; 0 = fully inhibited enzyme, 1 = untreated enzyme; activation factor at 5 µM; 96,000 tested, under 10 active; AID 1025;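 active means activation factor of at least 2 at 5 µM in the primary screen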
Target sequence (P33261 whole entry, looked up): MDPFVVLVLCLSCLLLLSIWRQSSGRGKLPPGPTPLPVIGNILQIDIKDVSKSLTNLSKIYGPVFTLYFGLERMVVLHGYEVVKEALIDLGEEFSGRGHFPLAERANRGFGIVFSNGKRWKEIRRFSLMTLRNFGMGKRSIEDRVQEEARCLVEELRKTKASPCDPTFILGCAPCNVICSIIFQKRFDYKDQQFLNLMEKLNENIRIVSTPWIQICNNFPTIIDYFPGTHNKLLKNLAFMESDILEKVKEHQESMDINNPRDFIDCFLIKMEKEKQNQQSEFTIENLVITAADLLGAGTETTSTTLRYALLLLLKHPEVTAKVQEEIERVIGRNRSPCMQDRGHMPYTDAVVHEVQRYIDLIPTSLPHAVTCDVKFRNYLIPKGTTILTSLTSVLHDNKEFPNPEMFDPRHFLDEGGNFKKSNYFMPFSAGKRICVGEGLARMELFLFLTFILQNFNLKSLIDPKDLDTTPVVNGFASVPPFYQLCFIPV
CYP2C19 inhib – blocks human cytochrome P450 2C19. P33261. 96,000 compounds, 21% hits. CYP2C19 Supersomes, luciferin-H EGE luminescence, 30 min. inhibition, % at 5 µM;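 active means CYP2C19 inhibition above a set limit at 5 µM in the primary screen, cut at about 50% in these data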
Of the large screens only hits and unclear results are named; the others gave an inactive call.

CN(C)C(=O)c1cn(N(C)c2ncc(C(F)(F)F)cc2Cl)c(=O)c2ccccc12	CYP2C9 inhib 80, CYP2C19 inhib 53
CCOCCCN(Cc1ccco1)C(=O)c1cc2c(=O)[nH]c3ccc(C)cc3c2s1	none
CCN1CCN(S(=O)(=O)c2ccc(S(=O)(=O)NCC3CCCO3)cc2)CC1 (stereo unspecified)	none
CCn1c(C)cc(/C=C2\SC(=O)N(CC(=O)Nc3ccc(C)c(C)c3)C2=O)c1C	CYP2C19 inhib 57.1
CC1CCN(C(=O)CSc2nc3c(cnn3-c3ccccc3)c(=O)[nH]2)CC1	none
CCOC(=O)c1ccc(NC(=O)c2ccc(CO)c(C(=O)NC3CCN(C(=O)OCC)CC3)c2)cc1	none
Cc1nnc(NC(=O)c2sc3ccccc3c2Cl)s1	CYP2C9 inhib 55.3
Cc1ccc(CSc2nnc(C(F)(F)F)n2Cc2ccc(F)cc2)cc1	CYP2C9 inhib 69
Cc1cccc(C(=O)Oc2ccccc2C2C[C@]3(C)CC(=O)NC3N2C(=O)c2cccc(C)c2)c1 (stereo partly specified)	CYP2C9 inhib 57
O=C(NCc1ccco1)C(c1cccnc1)N(C(=O)Cn1nnc2ccccc21)c1ccccc1 (stereo unspecified)	CYP2C19 inhib 51
Cc1nonc1NC(=O)CSc1nc2cc(Cl)ccc2c2c1CCCC2	none
Cc1ccc(NC(=S)N2CCOCC2)c(C)c1	none
COCCn1c(SCC(=O)c2ccc3c(c2)OCCO3)nnc1-c1ccoc1C	none
COc1ccc(N2CCN(C(=O)CCCOc3cc(=O)n(C)c4ccccc34)CC2)cc1	CYP2C9 inhib 87.8, CYP2C19 inhib 88.4
Nc1ccc(C23CC4CC(CC(O)(C4)C2)C3)cc1	CYP2C19 inhib 91.0
CC1Cc2ccccc2N1C(=O)CSc1nnnn1-c1ccc2c(c1)OCCO2 (stereo unspecified)	none
CC(NC(=O)c1ccco1)C(c1cccs1)N1CCN(c2ccccc2)CC1 (stereo unspecified)	CYP2C19 inhib 55.8
COc1ccc(S(=O)(=O)NCc2ccccn2)cc1Cl	CYP2C9 act 3.2, CYP2C19 inhib 92
CC(C)(C)n1ncc2c(=O)n(CC(=O)Nc3ccc(Cl)cc3)cnc21	Cav3 T inh -9.52
c1ccc(N2OCC3Cn4c(nc5ccccc54)C32)cc1 (stereo unspecified)	none (no result: CYP2C9 inhib, CYP2C9 act, CYP2C19 act, CYP2C19 inhib)
O=C(NCCCN1CCN(c2cccc(Cl)c2)CC1)C1CCC(=O)N1Cc1ccccc1Cl (stereo unspecified)	none (no result: Cav3 T inh)
Cc1nn(Cc2ccc(C(=O)Nc3ccc(C(=O)OC(C)C)cc3)o2)c(C)c1Cl	CYP2C9 inhib 63
Cc1nn(-c2ccccc2)c2c1C(c1ccncc1)C(C#N)=C(N)O2 (stereo unspecified)	CYP2C9 inhib 65.5, CYP2C19 inhib 58.9
O=C(NCCNC(=O)c1cc(OCC(F)(F)F)ccc1OCC(F)(F)F)Nc1ccccc1	CYP2C9 inhib 57
Cc1cc(N2CCC(C(N)=O)CC2)nc(-c2ccccc2)n1	CYP2C9 inhib 53
Cc1ccc(C2=NOC(C)(c3nnc(Cc4ccccc4)o3)C2)cc1 (stereo unspecified)	none (no result: CYP2C9 inhib, CYP2C9 act, CYP2C19 act, CYP2C19 inhib)
c1ccc2c(-c3nc(-c4ccncc4)no3)cccc2c1	CYP2C19 inhib 89
O=C(CNC(=O)c1cccc(Br)c1)NCCc1nc2ccccc2[nH]1	none
CN(C)CC1CCCCC1C1(O)c2ccccc2CSc2sccc21 (stereo unspecified)	none (no result: CYP2C9 inhib, CYP2C9 act, CYP2C19 act, CYP2C19 inhib)
Cc1ccc(-n2cc3c(-c4cccc(Br)c4)nnc(C)c3n2)cc1	CYP2C9 inhib 92, CYP2C19 inhib 77
CCOc1ccc(N/N=C(/C#N)C(N)=O)cc1	none
CCOC(=O)CCC(=O)Nc1ccccc1C(N)=O	none
O=C(Nc1cccc(C(=O)N2CCN(Cc3ccccc3)CC2)c1)c1ccccc1	CYP2C19 inhib 83.4
CCN1C(=O)NC2C1N(S(C)(=O)=O)CCN2S(C)(=O)=O (stereo unspecified)	none
COc1cccc(NS(=O)(=O)Cc2ccccc2)c1	none
CCn1c(COc2cccc(C)c2)nnc1SCC(=O)Nc1cccc(C(=O)O)c1	CYP2C9 inhib 79
Cc1csc(NC(=O)c2sc3nc(-c4cccs4)ccc3c2N)n1	CYP2C9 inhib 81, Cav3 T inh -5.4, CYP2C19 inhib 59
O=C(CN1C(=O)CSc2ccccc21)N1CCc2ccccc21	CYP2C19 inhib 82.1 (no result: Cav3 T inh)
Cc1ccc2[nH]c(=O)c(CN(CCCO)S(=O)(=O)c3cccc4nsnc34)cc2c1	CYP2C9 inhib 88
C=CCn1c(SCC(=O)C(C)(C)C)nnc1-c1cccs1	CYP2C19 inhib 76
CC(C)Cn1cc(C(=O)N2CCN(c3ccccn3)CC2)c2c3ccccc3n(C)c2c1=O	CYP2C9 inhib 78
O=S(=O)(c1ccccc1F)N(Cc1ccco1)Cc1nnc(-c2ccccc2Br)o1	CYP2C9 inhib 68, CYP2C19 inhib 50
c1cc(CNc2ccc(N3CCOCC3)cc2)ccn1	none
COc1cccc(CNC(=O)c2ccc(S(=O)(=O)N3CCCC3)cc2)c1	CYP2C9 inhib 86
CCCOc1ccccc1C1NC(=O)NC(C)=C1C(=O)OCCOC(C)C (stereo unspecified)	CYP2C9 inhib 52.8, CYP2C19 inhib 55.9
Cn1c(CCCNC(=O)c2ccccc2)nc2ccccc21	CYP2C9 act 2.4
COc1ccccc1CC(=O)Nc1ccc(O)cc1C(=O)O	none
CCCCNC(=O)c1onc(CSc2ccc(C)c(C)c2)c1C(=O)O	CYP2C9 inhib 83
Cc1cc(=O)oc2c1c(C)nn2-c1nn[nH]n1	none
COc1cc(C(=O)NC2=NCCS2)cc(OC)c1OC	none
NC(=O)C1CCN(C(=O)CSc2ccccn2)CC1	none
OCc1cccnc1	none (no result: CYP2C9 inhib, CYP2C9 act, CYP2C19 act, CYP2C19 inhib)
Cc1[nH]nc2c1C(CCc1ccccc1)C(C#N)=C(N)O2 (stereo unspecified)	CYP2C19 inhib 74
O=C(c1ccc(Cl)c(S(=O)(=O)N2CCCC2)c1)N1CCN(c2ccccn2)CC1	none
COc1ccc(C2=NOC3(CC(=O)N(c4ccc5ccccc5c4)C3=O)C2)c(OC)c1 (stereo unspecified)	none
O=C(OCC(=O)N1CCN(C(=O)c2ccco2)CC1)c1ccccc1C(=O)c1ccccc1	none
CCOC(=O)C1=C(C(C)=O)C(c2cccnc2)C(C#N)=C(N)O1 (stereo unspecified)	none
O=C(NCc1ccco1)C1CCCN(S(=O)(=O)c2cccc3cccnc23)C1 (stereo unspecified)	CYP2C9 act 4.1, CYP2C19 inhib 70.4
COc1cc(C)c(S(=O)(=O)Nc2ccccc2F)cc1C	CYP2C9 inhib 52, CYP2C19 inhib 88 (no result: Cav3 T inh)
CCOC(=O)N(C)OC(=O)Nc1ccc(Cl)c(Cl)c1	none
COc1ccc(OCC(=O)Nc2ccccc2O)cc1	CYP2C9 inhib 95, CYP2C19 inhib 99 (no result: Cav3 T inh)
Cc1ccc(N2C(=O)[C@@H]3Cc4ccccc4CN3C2=O)cc1	none
CCc1nc(SCc2cc(Cl)ccc2OC)n[nH]1	CYP2C9 inhib 52, CYP2C19 inhib 94
CC1CCCCC1NC(=O)c1cc2c(s1)CS(=O)(=O)C2 (stereo unspecified)	none
CN1CCCCc2c1[nH]c1ccccc1c2=O	none

Screens deposited in PubChem by several laboratories.
